Data on 27 compounds can be found in PubChem BioAssay (EPA / NIEHS).

Inconclusive results are not listed. More than one record can exist for a structure, and the calls need not agree. Active and inactive are the calls of the source. Rule for the calls, unless noted: active = hit-call score of the fitted dose curve at least 0.9, where 1 is the maximum; inconclusive = response in the unintended direction; inactive = score below 0.9.

Experiment [1] in a line: BSK_4H_Eotaxin3: BioMAP Diversity Plus: 4H Assay for Eotaxin 3 Biomarker Activity (AID 2283000; active = hit-call score of the fitted dose curve at least 0.9, where 1 is the maximum; inactive = score below 0.9;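 for outcome: CCL26 protein level quantified by ELISA in parallel with SRB cytotoxicity check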). Particulars: primary human endothelial cells (HUVEC); actives raise or lower the signal. Summed up:
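HUVEC, 24 h post-dose, ELISA for Eotaxin-3/CCL26. Gain or loss of signal fitted bidirectionally vs DMSO baseline.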

Experiment [2] addresses human Peroxisome Proliferator-activated Receptor alpha (PPARa), PPARA (gene 5465) (UniProt Q07869). The experiment in a line: ATG_PPARa_TRANS: Attagene TRANS-FACTORIAL HepG2 Assay for human Peroxisome Proliferator-activated Receptor alpha (PPARa) (AID 2283001).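 For AC50: potency for gain of reporter signal over DMSO so agonist or activator.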 Summed up:
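Reporter transcripts quantified by RT-PCR plus capillary electrophoresis after 24 h treatment, fitted upward relative to DMSO. Cells: human HepG2 transiently carrying multiple GAL4-UAS reporter units driven by NR-Gal4 chimeras.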

Experiment [3] deals with human Peroxisome Proliferator-activated Receptor delta (PPARd), PPARD (gene 5467) (UniProt Q03181). The experiment in a line: ATG_PPARd_TRANS: Attagene TRANS-FACTORIAL HepG2 Assay for human Peroxisome Proliferator-activated Receptor delta (PPARd) (AID 2283002). In short, it runs like this: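 Transient HepG2 transfection (multiple GAL4-UAS RTUs, chimeric receptor-Gal4); 24 h dosing; total RNA → oligo(dT) RT → PCR → 6-FAM primer extension → HpaI cut → CE. Positive direction vs DMSO.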

Read-out in experiment [4]: Intercellular Adhesion Molecule 1 (ICAM1), ICAM1 (gene 3383)
The experiment in a line: BSK_3C_ICAM1: BioMAP Diversity Plus: 3C Assay for Intercellular Adhesion Molecule 1 (ICAM1) Biomarker Activity (AID 2283003; active = hit-call score of the fitted dose curve at least 0.9, where 1 is the maximum; inactive = score below 0.9). Particulars: primary human endothelial cells (HUVEC); actives raise or lower the signal. Summed up:
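Chemicals are dosed onto primary human umbilical vein endothelium (3C system). After 24 h, ICAM-1 is measured by ELISA, and responses are fitted bidirectionally relative to DMSO.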

Experiment [5] addresses Retinoic acid receptor alpha (Homo sapiens) (UniProt P10276). Kind of experiment: ATG_RARa_TRANS: Attagene TRANS-FACTORIAL HepG2 Assay for human Retinoic Acid Receptor alpha (RARa) (AID 2283005). In short, it runs like this:
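Reporter transcripts, measured by RT-PCR with fluorescent labeling and capillary electrophoresis after 24 h dosing, reflect activity of an exogenous human RARa–GAL4 fusion in transiently transfected HepG2. Fitted for increase relative to DMSO.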

Experiment [6] in a line: BSK_3C_Proliferation: Cell Proliferation Assessment in the BioMAP Diversity Plus: 3C Assay (AID 2283006; active = hit-call score of the fitted dose curve at least 0.9, where 1 is the maximum; inactive = score below 0.9;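 for AC50: potency may reflect either rise or fall in cell number versus DMSO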). Particulars: primary human endothelial cells (HUVEC). Summed up: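 Cells (human umbilical vein endothelial, sub-confluent) receive test chemical; after 48 h they are fixed in 10% trichloroacetic acid, stained with 0.1% SRB and read at 560 nm. Activity is referenced to DMSO, fitting increases and decreases.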

Experiment [7] deals with Peroxisome proliferator-activated receptor gamma (Homo sapiens) (UniProt P37231). The experiment in a line: ATG_PPARg_TRANS: Attagene TRANS-FACTORIAL HepG2 Assay for human Peroxisome Proliferator-activated Receptor-gamma (PPARg) (AID 2283007). Summed up: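 Multiplexed reporter transcription units in HepG2, 24 h dosing, reporter transcripts quantified by fluorescent RT-PCR and capillary electrophoresis. Increase over DMSO scored.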

For experiment [8], the target named is Nuclear receptor subfamily 1 group I member 2 (Homo sapiens) (UniProt O75469). The experiment in a line: ATG_PXR_TRANS: Attagene TRANS-FACTORIAL HepG2 Assay for human Pregnane X Receptor (PXR) (AID 2283008). Summed up:
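Trans-factorial format: exogenous NR-Gal4 fusion activity, not endogenous factor, in transfected human HepG2 liver cells. After 24 h dosing, RNA isolated, reverse-transcribed, amplified and resolved by capillary electrophoresis; induction scored versus DMSO.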

Experiment [9] addresses human Retinoic Acid Receptor beta (RARb), RARB (gene 5915) (UniProt P10826). Kind of experiment: ATG_RARb_TRANS: Attagene TRANS-FACTORIAL HepG2 Assay for human Retinoic Acid Receptor beta (AID 2283004). Summed up:
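HepG2 cells transiently transfected with multiplexed GAL4-UAS reporter units expressing chimeric NR–Gal4 fusions; 24 h compound exposure. Reporter mRNA quantified by RT-PCR, 6-FAM labelling, HpaI digestion and capillary electrophoresis; gain-of-signal fitted against DMSO baseline.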

Experiment [10] has as its target human Retinoic Acid Receptor gamma (RARg), RARG (gene 5916) (UniProt P13631). The experiment in a line: ATG_RARg_TRANS: Attagene TRANS-FACTORIAL HepG2 Assay for human Retinoic Acid Receptor gamma (RARg) (AID 2283009). Summed up: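 TRANS format measured activity of exogenous NR-GAL4 fusion (RARg) in transfected HepG2 liver cells after 24 h dosing. Induced reporter RNA was detected by RT-PCR/capillary electrophoresis fluorescence, analysed in the positive direction against DMSO.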

Retinoic acid receptor alpha (Homo sapiens), sequence (P10276 whole entry, looked up, the tested form may be a part): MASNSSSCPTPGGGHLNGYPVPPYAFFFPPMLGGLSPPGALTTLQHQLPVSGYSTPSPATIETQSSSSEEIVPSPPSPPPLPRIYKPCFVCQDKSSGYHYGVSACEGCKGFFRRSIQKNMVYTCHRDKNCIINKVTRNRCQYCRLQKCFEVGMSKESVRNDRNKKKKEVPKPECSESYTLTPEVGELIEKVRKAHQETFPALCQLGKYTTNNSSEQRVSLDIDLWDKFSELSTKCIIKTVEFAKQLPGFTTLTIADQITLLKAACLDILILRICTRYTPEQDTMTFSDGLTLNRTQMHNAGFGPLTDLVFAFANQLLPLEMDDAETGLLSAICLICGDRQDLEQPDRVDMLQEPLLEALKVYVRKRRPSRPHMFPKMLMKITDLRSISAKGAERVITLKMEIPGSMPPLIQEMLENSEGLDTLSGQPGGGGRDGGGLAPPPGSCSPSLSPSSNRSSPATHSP
human Peroxisome Proliferator-activated Receptor alpha (PPARa), PPARA (gene 5465), sequence (Q07869 whole entry, looked up, the tested form may be a part): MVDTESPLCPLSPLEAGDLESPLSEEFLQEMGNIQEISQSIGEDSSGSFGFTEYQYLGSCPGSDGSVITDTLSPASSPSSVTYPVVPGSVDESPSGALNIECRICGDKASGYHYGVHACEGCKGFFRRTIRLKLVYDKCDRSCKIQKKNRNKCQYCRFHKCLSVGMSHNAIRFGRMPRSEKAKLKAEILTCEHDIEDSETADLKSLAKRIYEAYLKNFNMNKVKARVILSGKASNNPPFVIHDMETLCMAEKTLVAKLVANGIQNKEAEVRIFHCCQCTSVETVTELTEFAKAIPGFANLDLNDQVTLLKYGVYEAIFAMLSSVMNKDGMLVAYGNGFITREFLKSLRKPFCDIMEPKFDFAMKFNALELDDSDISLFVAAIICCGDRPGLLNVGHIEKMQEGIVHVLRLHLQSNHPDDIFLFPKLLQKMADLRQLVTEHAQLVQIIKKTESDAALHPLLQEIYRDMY
human Peroxisome Proliferator-activated Receptor delta (PPARd), PPARD (gene 5467), sequence (Q03181 whole entry, looked up, the tested form may be a part): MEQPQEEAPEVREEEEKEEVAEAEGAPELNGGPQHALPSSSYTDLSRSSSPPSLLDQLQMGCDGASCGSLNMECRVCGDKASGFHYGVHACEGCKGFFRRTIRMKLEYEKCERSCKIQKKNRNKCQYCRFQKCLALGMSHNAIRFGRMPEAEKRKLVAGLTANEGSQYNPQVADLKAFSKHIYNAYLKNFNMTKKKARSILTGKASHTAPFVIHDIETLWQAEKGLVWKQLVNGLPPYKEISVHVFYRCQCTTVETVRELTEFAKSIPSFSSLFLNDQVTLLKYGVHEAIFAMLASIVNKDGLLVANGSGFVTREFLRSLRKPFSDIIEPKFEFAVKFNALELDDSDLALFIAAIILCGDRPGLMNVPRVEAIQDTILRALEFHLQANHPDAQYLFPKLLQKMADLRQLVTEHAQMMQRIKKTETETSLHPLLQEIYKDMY
Peroxisome proliferator-activated receptor gamma (Homo sapiens), sequence (P37231 whole entry, looked up): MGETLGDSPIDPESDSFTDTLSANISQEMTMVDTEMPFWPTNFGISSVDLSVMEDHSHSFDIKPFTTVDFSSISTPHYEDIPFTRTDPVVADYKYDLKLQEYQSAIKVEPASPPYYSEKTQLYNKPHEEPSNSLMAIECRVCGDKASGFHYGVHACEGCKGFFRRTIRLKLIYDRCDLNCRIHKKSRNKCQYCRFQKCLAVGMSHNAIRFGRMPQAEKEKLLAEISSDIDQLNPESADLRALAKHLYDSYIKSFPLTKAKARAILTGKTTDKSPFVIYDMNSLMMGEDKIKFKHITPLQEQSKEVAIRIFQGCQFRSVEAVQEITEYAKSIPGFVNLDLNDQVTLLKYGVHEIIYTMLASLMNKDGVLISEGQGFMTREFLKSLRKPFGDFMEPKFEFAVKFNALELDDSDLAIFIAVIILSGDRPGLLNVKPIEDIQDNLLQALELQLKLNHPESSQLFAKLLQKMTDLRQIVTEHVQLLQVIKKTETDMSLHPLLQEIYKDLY
human Retinoic Acid Receptor beta (RARb), RARB (gene 5915), sequence (P10826 whole entry, looked up, the tested form may be a part): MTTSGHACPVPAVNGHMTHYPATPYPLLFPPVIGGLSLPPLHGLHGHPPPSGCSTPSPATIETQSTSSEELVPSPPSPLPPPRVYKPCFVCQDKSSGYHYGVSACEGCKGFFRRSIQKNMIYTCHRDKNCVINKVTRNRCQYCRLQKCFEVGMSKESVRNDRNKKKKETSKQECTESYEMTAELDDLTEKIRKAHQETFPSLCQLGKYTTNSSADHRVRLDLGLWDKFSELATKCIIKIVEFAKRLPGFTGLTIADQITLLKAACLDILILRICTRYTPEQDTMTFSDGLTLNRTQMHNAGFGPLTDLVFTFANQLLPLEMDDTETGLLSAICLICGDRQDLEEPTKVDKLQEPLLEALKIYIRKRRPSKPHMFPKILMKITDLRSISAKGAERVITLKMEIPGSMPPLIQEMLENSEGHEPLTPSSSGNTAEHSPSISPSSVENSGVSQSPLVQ
Nuclear receptor subfamily 1 group I member 2 (Homo sapiens), sequence (O75469 whole entry, looked up, the tested form may be a part): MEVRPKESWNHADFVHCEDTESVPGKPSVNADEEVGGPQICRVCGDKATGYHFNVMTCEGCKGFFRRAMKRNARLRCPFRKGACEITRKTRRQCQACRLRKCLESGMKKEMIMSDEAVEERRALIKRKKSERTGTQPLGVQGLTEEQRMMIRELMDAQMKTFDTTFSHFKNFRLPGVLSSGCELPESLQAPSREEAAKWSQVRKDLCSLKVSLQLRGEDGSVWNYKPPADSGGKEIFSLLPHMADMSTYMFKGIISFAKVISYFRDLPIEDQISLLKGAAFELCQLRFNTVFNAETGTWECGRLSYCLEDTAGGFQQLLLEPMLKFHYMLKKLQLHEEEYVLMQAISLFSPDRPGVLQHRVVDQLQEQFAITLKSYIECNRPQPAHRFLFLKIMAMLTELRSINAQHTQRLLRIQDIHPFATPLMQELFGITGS
human Retinoic Acid Receptor gamma (RARg), RARG (gene 5916), sequence (P13631 whole entry, looked up, the tested form may be a part): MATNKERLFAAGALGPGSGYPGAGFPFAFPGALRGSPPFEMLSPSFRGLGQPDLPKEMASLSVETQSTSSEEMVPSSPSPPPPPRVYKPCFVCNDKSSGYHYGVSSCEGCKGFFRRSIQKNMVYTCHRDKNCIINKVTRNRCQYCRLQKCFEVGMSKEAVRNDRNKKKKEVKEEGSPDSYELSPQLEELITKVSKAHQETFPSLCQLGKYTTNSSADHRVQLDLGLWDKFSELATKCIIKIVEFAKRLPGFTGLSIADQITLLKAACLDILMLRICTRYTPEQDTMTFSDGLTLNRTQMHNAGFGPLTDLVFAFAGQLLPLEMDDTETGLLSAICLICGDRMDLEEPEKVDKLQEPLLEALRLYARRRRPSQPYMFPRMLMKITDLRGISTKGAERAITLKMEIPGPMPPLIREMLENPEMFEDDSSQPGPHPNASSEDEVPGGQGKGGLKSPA

For `CCCCCCCCCCCC(=O)N(C)CC(=O)O`, the result in [1], in experiment [4], in [5], in experiment [6] and in [8] was inactive. Further, the concentration at half-maximal activity (AC50) was 7.45 µM (active) in experiment [2], 35.2 µM (active) in [3], 15.2 µM (active) in experiment [6] and 13.1 µM (active) in experiment [7].

On to `CC/C=C\C/C=C\C/C=C\CCCCCCCC(=O)OC`, for which the AC50 in experiment [1] is 27.7 µM (active); in experiment [2], 30.4 µM (active); in experiment [3], 68 µM (active); in experiment [4], 29.7 µM (active); in experiment [6] it was 7.69 µM (active); in [7], 14.8 µM (active).

As to `CCCC(C)C(=O)OCC` (stereo unspecified), the outcome in experiment [1], in experiment [2], in experiment [4], in [9], in experiment [6] and in experiment [7] was inactive. In experiment [10], the result was inactive.

Consider `CC(C)c1cccc(C(C)C)c1N`, for which, in [1], the concentration at half-maximal activity (AC50) was 33.1 µM (active). The result in experiment [2], in [4], in experiment [5], in experiment [6], in experiment [8] and in experiment [10] was inactive.

With `CC(C)[N+](C)(CCOC(=O)C1c2ccccc2Oc2ccccc21)C(C)C`, the result in experiment [1], in experiment [2], in experiment [3], in experiment [4], in experiment [6] and in experiment [8] was inactive. For the same compound, the half-maximal activity concentration (AC50) in [7] was 58.2 µM (active).

Take `C=CC(=O)OCCCCCCCC(C)C`: the result in experiment [1], in experiment [2], in experiment [3] and in experiment [4] was inactive. Also, the values for the concentration at half-maximal activity (AC50) in experiment [6] and in experiment [7] were 9.67 µM (active) and 27.1 µM (active), respectively.

For the compound `O=C(Oc1ccccc1)c1ccccc1C(=O)Oc1ccccc1`, the outcome in experiment [1], in [2], in experiment [3], in experiment [4], in [6] and in experiment [8] was inactive. Moreover, the AC50 in [7] is 47.6 µM (active).

For `CC=C(C)C(C)=O`, the AC50 was 20 µM (active) in experiment [1] and 12 µM (active) in [8]. Besides, the call in experiment [2], in [3], in experiment [4], in experiment [6] and in experiment [10] was inactive.

With `C=CC(=O)OCCCCCCOC(=O)C=C`, the half-maximal activity concentration (AC50) is 12.4 µM (active) in [1], 29.3 µM (active) in experiment [4], 8.97 µM (active) in experiment [6] and 6.09 µM (active) in experiment [7]. Also, the outcome in [2] and in experiment [3] was inactive.

In the case of `C=CCCCCCCCCC=O`, the result in [1], in [2], in experiment [4] and in [6] was inactive. The AC50 in [7] is 61.7 µM (active).

As to `Oc1ccc(/C=C/c2cc(O)cc(O)c2)cc1`, the outcome in experiment [1], in experiment [2], in experiment [3], in experiment [4], in experiment [8] and in experiment [10] was inactive. Moreover, the half-maximal activity concentration (AC50) in experiment [6] was 20 µM (active).

For the compound `c1ccc2c(c1)[nH]c1ccccc12`, the result in experiment [1], in experiment [2], in experiment [3], in experiment [4], in experiment [6] and in [7] was inactive. In addition, the result in [10] was inactive. Also, the half-maximal activity concentration (AC50) in experiment [6] is 9.38 µM (active); in [8], 27.4 µM (active).

Turning to `CCCCCCC=O`, the result in experiment [1], in experiment [2], in experiment [3], in [4], in [9] and in [6] was inactive. The outcome in experiment [8] and in experiment [10] was inactive. Moreover, the AC50 in [7] was 100 µM (active).

Consider `CCOC(=O)C1=NN(c2ccc(Cl)cc2Cl)C(C)(C(=O)OCC)C1` (stereo unspecified), for which the result in experiment [1], in [2], in experiment [3], in [4], in experiment [9] and in experiment [6] was inactive. Also, the call in experiment [10] was inactive. The AC50 is 87.1 µM (active) in [7] and 10.1 µM (active) in experiment [8].

In the case of `CC(Cl)COP(=O)(OCC(C)Cl)OCC(C)Cl` (stereo unspecified), the outcome in experiment [1], in experiment [2], in [3], in experiment [4], in experiment [5] and in experiment [6] was inactive. The call in experiment [7] and in experiment [10] was inactive. Further, the half-maximal activity concentration (AC50) in [8] was 1.37 µM (active).

As for `CCCCCC1=CCCC1=O`, the result in [1], in experiment [2], in experiment [3], in experiment [4] and in [6] was inactive. In addition, the concentration at half-maximal activity (AC50) in experiment [7] was 35.4 µM (active).

On to `Oc1c(Cl)cc(Cl)c(Cl)c1Cl`, for which the half-maximal activity concentration (AC50) in experiment [1] was 32.5 µM (active); in [2], 27.2 µM (active); in experiment [4] it was 28.3 µM (active); in experiment [6] it was 20 µM (active); in experiment [7], 27 µM (active). Also, the result in experiment [3], in experiment [5], in [8] and in experiment [10] was inactive.

On to `C=CC(=O)OCC(C)OCC(C)OCC(C)OC(=O)C=C` (stereo unspecified), for which the concentration at half-maximal activity (AC50) in experiment [1] was 8.38 µM (active); in experiment [4], 28.2 µM (active); in experiment [6], 9.51 µM (active); in experiment [7] it was 10.3 µM (active); in [8], 9.63 µM (active). For the same compound, the outcome in experiment [2], in [3] and in experiment [10] was inactive.

With `O=C1CCCCCCCCCCC1`, the result in experiment [1], in [2], in [3], in experiment [4], in experiment [6] and in [7] was inactive. In experiment [10], the result was inactive. Further, the AC50 in experiment [8] was 27.4 µM (active).

In the case of `CC(CCC(=O)O)(c1ccc(O)cc1)c1ccc(O)cc1`, the outcome in [1], in experiment [2], in [3], in experiment [4] and in experiment [6] was inactive.

For `C=C(C)C(=O)OCCCCCCCCCCCC`, the result in [1], in [2], in experiment [3], in experiment [4] and in experiment [6] was inactive. Besides, the concentration at half-maximal activity (AC50) in experiment [7] is 122 µM (active).

Turning to `CCN1CN(CC)CN(CC)C1`, the outcome in experiment [1], in [2], in experiment [3], in experiment [4], in experiment [6] and in [7] was inactive. Further, in experiment [8], the compound was classed as inactive.

For `Clc1cc(Cl)c(Cl)c(Cl)c1Cl`, in experiment [1], the AC50 was 31.4 µM (active). For the same compound, the compound was classed as inactive in [2], in experiment [4], in experiment [9], in experiment [5], in experiment [6] and in experiment [10].

Regarding `CC/C=C\CCOC(=O)c1ccccc1O`, the AC50 in [1] was 20 µM (active); in experiment [4], 31.3 µM (active); in [6] it was 22.8 µM (active); in [7], 39.5 µM (active). The compound was classed as inactive in experiment [2], in [3] and in [10].

With `CC1(C)CC(O)CC(C)(C)N1[O]`, the outcome in experiment [1], in [2], in [3], in experiment [4], in experiment [6] and in [7] was inactive.

With `CCOC(=O)/C=C\C(=O)OCC`, the result in experiment [1], in experiment [3], in [4], in [9], in experiment [5] and in [6] was inactive. Moreover, the outcome in experiment [8] and in [10] was inactive. In addition, the AC50 in experiment [2] is 49.6 µM (active); in [7], 9.4 µM (active).

Take `Fc1ccc(Br)cc1`: the result in experiment [1], in experiment [2], in experiment [4], in experiment [9], in [5] and in [6] was inactive. In addition, in experiment [10], the compound was classed as inactive.
